The values that follow come from PubChem BioAssay (NCI).

SMILES strings stand for the structures. The panel holds about 83,000 compounds, 20% with a hit somewhere; the sample as a whole holds those more often.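 Testing used 96-well plates and a 48-hour single-concentration exposure. Example: -40 means 40% of the starting cells died.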 Values without a mark were called inactive. Activity calls are given as the source filed them. The calls were made as follows: active = growth percent below 10; inactive = the rest.

Assay in all cases: NCI-60 one-dose screen, 48 h (100 = growth as untreated, 0 = no growth, -100 = all killed)
Details in all cases: 10 µM unless noted

The subject of experiment [1] is DU-145 prostate.
Experiment [2] relates to K-562 leukemia.
Experiment [3] relates to MALME-3M melanoma.
The subject of experiment [4] is MDA-MB-231 breast.
Experiment [5] relates to RXF 393 renal.
The test system of experiment [6] is SF-268 CNS.
In experiment [7] the test system is SF-295 CNS.
Experiment [8] has as its system SF-539 CNS.
Experiment [9] relates to UACC-257 melanoma.
The subject of experiment [10] is M14 melanoma.
In experiment [11] the test system is HCT-15 colon.
In experiment [12] the test system is HT29 colon.
The subject of experiment [13] is SNB-75 CNS.
Experiment [14] concerns SNB-19 CNS.
For experiment [15], the system named is U251 CNS.
Experiment [16] relates to PC-3 prostate.
Experiment [17] relates to SK-MEL-5 melanoma.
In experiment [18] the test system is UACC-62 melanoma.
In experiment [19] the test system is LOX IMVI melanoma.
Experiment [20] relates to SK-MEL-28 melanoma.

Regarding `CSc1oc(C)nc1[P+](c1ccccc1)(c1ccccc1)c1ccccc1`, the growth was 57.6% in experiment [1]; 31% in experiment [2]; 76.1% in experiment [3]; 65.4% in [4]; 75.9% in experiment [5]; 54.8% in [6]. Also, the growth was 78.3% in experiment [7]; 79.6% in experiment [8]; 20.5% in [9]; 74.9% in [10]; 104% in experiment [11]; 53.9% in experiment [12]. The growth in experiment [13] was 75.9%; in experiment [14], 45%; in [15] it was 42.2%; in experiment [16] it was 52.1%; in experiment [17] it was -9.07% (active); in experiment [18], 47.2%. Moreover, the values for the growth in experiment [19] and in experiment [20] were 28.7% and 61.1%, respectively.
With `COc1ccc(C2=C(Br)C(=O)c3nc(C)ccc3C2=O)cc1`, the growth in experiment [1] was 105%; in experiment [2], 36.7%; in [3], 91.7%; in experiment [4], 73.2%; in [5] it was 95.2%; in [6], 94.6%. Further, the growth in experiment [7] was 105%; in [8], 94.8%; in [9] it was 64.2%; in experiment [10], 92.8%; in experiment [11], 93.1%; in experiment [12] it was 110%. In addition, the growth was 93.8% in [13]; 94.9% in experiment [14]; 94% in [15]; 80% in experiment [16]; 91.6% in [17]; 88.5% in [18]. Further, the growth in [19] is 95.4%; in experiment [20] it was 107%.
In the case of `CCOC(=O)Cc1cnc(N/N=C(\C)c2cc3ccccc3o2)s1`, the growth in [1] is 113%; in experiment [2], 98.5%; in [3], 91.8%; in experiment [4] it was 91.4%; in [5], 107%; in experiment [6], 98.8%. Also, the growth is 104% in [7]; 107% in experiment [8]; 98.2% in experiment [9]; 98.2% in [10]; 105% in experiment [11]; 85.5% in experiment [12]. In addition, the growth is 105% in experiment [13]; 95% in experiment [14]; 91.3% in [15]; 78% in [16]; 99.3% in [17]; 86.3% in experiment [18]. The results for the growth in experiment [19] and in experiment [20] were 86% and 110%, respectively.
On to `CCOC(=O)c1cc(C(=O)c2cc(OC)c(OC)c(OC)c2)n2ncccc12`, for which the growth in [1] was 23.7%; in [2], 10.9%; in experiment [3] it was 44.9%; in experiment [4], 31.2%; in [5], -4.2% (active); in experiment [6], 47.7%. In addition, the growth is 13.6% in [7]; -12.3% (active) in experiment [8]; 52.1% in [9]; 3.88% (active) in experiment [10]; 24% in [11]; 3.66% (active) in experiment [12]. The growth is 34% in experiment [13]; 38.9% in [14]; 14.8% in experiment [15]; 21.1% in experiment [16]; 25.9% in [17]; 29.5% in experiment [18]. Also, the growth in experiment [19] is 42.5%; in experiment [20] it was 67.7%.
For `CN(C)CCNC(=O)c1cc2c3cc(Cl)ccc3[nH]c2c2ncccc12`, the growth in [1] was 7.58% (active); in [2], -25.1% (active); in experiment [3], -29.9% (active); in experiment [4] it was 30.3%; in [5] it was 15.5%; in [6], 13.5%. The growth in [7] was 22.1%; in [8], 5.06% (active); in experiment [9] it was 18.4%; in experiment [10], -81% (active); in [11], 14.2%; in experiment [12] it was 0.808% (active). Also, the growth in [13] was 44.7%; in experiment [14], 40%; in experiment [15], 11.5%; in [16], 22.4%; in [17], -38.8% (active); in experiment [18], -86.5% (active). For the same molecule, the figures for the growth in experiment [19] and in [20] were -77.5% (active) and -59.3% (active), respectively.
With `O=C(/C=C/c1cccc(Cl)c1)c1cccc(OCCCOc2cccc(C(=O)/C=C/c3cccc(Cl)c3)c2)c1`, the growth was 108% in experiment [1]; 86.9% in experiment [2]; 116% in experiment [3]; 94.9% in [4]; 104% in experiment [5]; 98.8% in experiment [6]. The growth in [7] is 95.1%; in experiment [8], 106%; in experiment [9], 102%; in experiment [10] it was 89.9%; in experiment [11] it was 98.1%; in experiment [12], 96.6%. The growth was 81.7% in experiment [13]; 101% in experiment [14]; 75.5% in experiment [15]; 100% in experiment [16]; 100% in experiment [17]; 80.6% in experiment [18]. Also, the results for the growth in [19] and in experiment [20] were 63.5% and 108%, respectively.
With `CC(C)(Sc1cc(C(C)(C)C)c(O)c(C(C)(C)C)c1)Sc1cc(C(C)(C)C)c(OC(=O)CCCC(=O)O)c(C(C)(C)C)c1`, the growth is 59.4% in [1]; 41.6% in experiment [2]; 75.4% in [3]; 74.2% in experiment [4]; 73.3% in [5]; 63.1% in experiment [6]. The growth is 50.4% in experiment [7]; 62.7% in [8]; 74.6% in experiment [9]; 54.6% in [10]; 27.8% in [11]; 40.8% in experiment [12]. Further, the growth was 112% in experiment [13]; 57.1% in experiment [14]; 47.1% in experiment [15]; 33.9% in experiment [16]; 54.1% in experiment [17]; 26.1% in experiment [18]. In addition, the growth is 59% in [19] and 70.6% in experiment [20].
For `CC1CN(S(=O)(=O)c2oc(-c3ccc(Cl)cc3)nc2C#N)CC(C)O1` (stereo not given), the growth in experiment [1] was 97.7%; in [2], 4.49% (active); in experiment [3], 46.4%; in experiment [4], 90.7%; in [5], 40.3%; in experiment [6], 111%. Moreover, the growth was 97.9% in [7]; 60.7% in experiment [8]; 87.3% in experiment [9]; 67.9% in experiment [10]; -26.5% (active) in experiment [11]; 58.5% in [12]. Further, the growth in experiment [13] was 91.1%; in experiment [14], 97.5%; in [15] it was 89.6%; in experiment [16] it was 90.2%; in [17], 92.7%; in experiment [18], 96.7%. Moreover, the values for the growth in experiment [19] and in experiment [20] were 8.2% (active) and 97.9%, respectively.
